# Experimental data taken from the supplement of paper PMC12669032.
# A number with no mark means an inactive call.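 How the source made its calls: active = AUC reduced over 20% with Padj below 0.05 in at least 2 of 3 replicates; inactive = otherwise.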
# Key:
# Experiment in all cases: growth AUC relative to DMSO control (median of replicates) (fraction); higher = more growth (less inhibition), active = hit call of the paper
# Conditions in all cases: 20 µM; 24 h
# [1] = system: Akkermansia muciniphila
# Summary of the method: (§1)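 Area under the growth curve was normalised to the plate median of solvent-only wells, or to row and column medians on the industrial chemical plate. Growth curves came from anaerobic gut bacterial monocultures in mGAM at 37 °C, seeded at OD600 0.05 with 20 µM compound (1% DMSO), and read at OD600 hourly for 24 h with the minimum OD set to 0. The value is the median of three biological replicates grown on separate days.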
# [2] = system: Bacteroides caccae
# Summary of the method: as §1
# [3] = system: Bacteroides clarus
# Summary of the method: as §1
# [4] = system: Bacteroides dorei
# Summary of the method: as §1
# [5] = system: Bacteroides stercoris
# Summary of the method: as §1
# [6] = system: Bacteroides thetaiotaomicron
# Summary of the method: as §1
# [7] = system: Bacteroides uniformis
# Summary of the method: as §1
# [8] = system: Bifidobacterium longum subsp. longum
# Summary of the method: as §1
# [9] = system: Clostridium difficile
# Summary of the method: as §1
# [10] = system: Collinsella aerofaciens
# Summary of the method: as §1
# [11] = system: Coprococcus comes
# Summary of the method: as §1
# [12] = system: Escherichia coli ED1a
# Summary of the method: as §1
# [13] = system: Escherichia coli IAI1
# Summary of the method: as §1
# [14] = system: Eubacterium rectale
# Summary of the method: as §1
# [15] = system: Fusobacterium nucleatum subsp. animalis
# Summary of the method: as §1
# [16] = system: Lactobacillus gasseri
# Summary of the method: as §1
# [17] = system: Lactobacillus paracasei
# Summary of the method: as §1
# [18] = system: Odoribacter splanchnicus
# Summary of the method: as §1
# [19] = system: Parabacteroides distasonis
# Summary of the method: as §1
# [20] = system: Parabacteroides merdae
# Summary of the method: as §1
SMILES,growth AUC [1],growth AUC [2],growth AUC [3],growth AUC [4],growth AUC [5],growth AUC [6],growth AUC [7],growth AUC [8],growth AUC [9],growth AUC [10],growth AUC [11],growth AUC [12],growth AUC [13],growth AUC [14],growth AUC [15],growth AUC [16],growth AUC [17],growth AUC [18],growth AUC [19],growth AUC [20]
CCOC(=O)C1=NN(c2ccc(Cl)cc2Cl)C(C)(C(=O)OCC)C1 (stereo not given),0.965,0.979,0.932,1.02,0.933,0.92,0.95,0.931,1.03,1.01,0.97,0.993,0.989,0.903,0.985,1.06,0.883,1.04,0.918,0.928
CCc1cccc(C)c1N(C(=O)CS(=O)(=O)[O-])C(C)COC.[Na+] (stereo not given),1.08,0.952,0.987,0.91,0.951,0.727 (active),0.993,0.954,0.991,0.923,0.948,0.954,0.941,1.05,0.881,0.91,1.02,0.908,0.925,0.941
O=C1NC(=O)c2ccccc21,1.09,0.873,1.02,1,1.31,1,1.01,1.04,1.01,0.982,1.02,1.02,1.02,0.984,1.05,1.06,1.04,0.89,1.02,1.02
O=C(O)CCCc1c[nH]c2ccccc12,1.13,1.01,1.01,0.776,0.994,0.971,0.979,1.01,1.01,0.954,1.01,0.955,0.962,1.07,0.971,0.832,0.884,0.989,0.922,0.984
CCOC(N)=O,1.13,1.01,1.02,1.04,1.17,1.01,1.01,1.06,1.01,1.01,1.03,1.01,1.03,1,1.04,1.02,1.02,0.955,1.1,1.03
Cc1cccc(C)c1O,1.02,1.04,0.987,1.01,1.03,1.02,1,0.946,1.03,1.02,1,1.04,1,0.923,0.993,1.06,0.978,0.943,0.995,0.995
COC(=O)CC(NC(=O)[C@@H](NC(=O)OC(C)C)C(C)C)c1ccc(Cl)cc1 (stereo not given in full),1.08,0.934,0.991,1.02,1.34,0.981,0.934,1.01,1.01,0.963,0.954,1.02,0.986,0.993,1.11,1.01,0.992,0.87,0.954,1.01
Cc1ccc(C)c(O)c1,0.958,1.02,0.98,1,0.996,1,1.01,1.05,1.01,1.01,0.988,0.996,1.01,0.958,0.988,1.02,0.953,1,0.991,1.03
CCc1cccc(CC)c1N(COC)C(=O)C(=O)O,0.957,1.03,0.971,1.01,1.03,1.03,1.02,0.989,1.02,1.03,0.981,1.05,0.999,0.948,1.04,0.999,1,1.01,1.02,0.991
CN(C)C(=O)Nc1ccccc1,0.854,1.03,0.981,1,1.07,0.994,0.978,1.01,1.01,0.984,0.965,0.951,0.978,0.978,0.961,1.03,0.949,1.04,1.05,1.02
NS(=O)(=O)[O-].[NH4+],1.11,1.01,1.03,1.02,1.05,1.02,1.05,1.06,1.05,0.998,1.06,1.03,1.02,1.09,1.09,0.996,0.997,0.988,1.02,1.06
c1ccc(Sc2ccccc2)cc1,1.03,1.01,1.08,1.01,1.05,0.982,1.05,1.03,1.02,1.04,1.02,1.03,0.967,1.02,1.08,1.1,1.04,0.503,1.01,1
CCC/C(=N\OCC)C1=C(O)CC(C2CCCSC2)CC1=O (stereo not given),1.22,0.946,1.01,0.936,0.999,1.04,0.974,1.04,1.01,0.993,1.03,0.988,1.01,1.14,1.03,0.907,0.986,1.01,0.81,1.04
CCNc1nc(NC(C)CC)nc(OC)n1 (stereo not given),1.08,1.02,1,1.02,1.29,0.977,0.979,0.986,1.03,1.13,1.02,0.992,0.994,0.961,1.05,1.11,1.12,1,0.996,1.02
CC(C)(NC(=O)C(Br)C(C)(C)C)c1ccccc1 (stereo not given),0.896,1.01,0.924,0.995,0.766,0.971,1.06,0.84,1.01,1.01,0.959,1.01,0.983,0.889,0.895,1.12,0.895,0.983,0.97,0.95
CCOCOc1ccc(C(=O)Nc2cccc(Cl)c2Cl)cc1,1.04,0.855,0.881,0.972,0.836,0.884,0.912,0.907,1.02,0.956,0.977,0.977,0.953,0.961,0.901,1.05,0.985,0.975,0.976,0.961
Cl.NCCO/C=C/[C@H](N)C(=O)O,1.02,0.952,1.08,1.03,1.16,1,1.01,1.05,1.02,1.03,0.947,1.03,1.02,1.08,0.981,0.853,1.02,0.8,0.828,1.01
CCCCCCCC/C=C\CCCCCCCCCCCCC,0.969,0.961,0.982,1.05,0.986,0.995,0.997,0.964,1.05,1.02,1,0.987,1.03,0.946,0.961,1.08,0.875,0.968,1.01,0.991
CCc1cccc(C)c1N(C(=O)C(=O)O)C(C)COC (stereo not given),0.949,1.03,0.97,1.02,1.1,1.03,1.03,1.03,1.03,1.04,1.02,0.992,0.987,0.979,1.01,0.977,0.852,1.04,1.02,1.01
CCCCOCCOC(=O)COc1nc(Cl)c(Cl)cc1Cl,1.02,0.954,0.956,0.948,0.995,0.963,0.928,0.934,0.979,0.977,0.982,0.994,0.973,1.02,0.984,0.917,0.962,1.09,0.978,0.956
COCCN(C(=O)CO)c1c(C)cccc1C(=O)O,1.23,0.963,1,0.964,1.03,1.01,0.961,1.06,0.94,0.936,0.972,0.976,0.956,1.09,0.968,0.811,0.996,1,0.904,0.986
C[C@@]1(c2ccccc2)NC(=O)N(Nc2ccccc2)C1=O,0.931,1.04,0.973,1,0.965,0.992,1.01,0.96,1,1.02,1.03,1.02,1.01,0.948,1,1.05,0.955,0.993,1.02,0.996
CN(C)C(=O)Nc1cc(C(C)(C)C)on1,0.918,1.01,0.997,1.01,0.998,0.995,1.01,1.01,0.987,0.989,0.99,0.997,1.01,0.949,0.959,1.06,1,0.942,1.01,1
ClC(COCC(Cl)C(Cl)(Cl)Cl)C(Cl)(Cl)Cl (stereo not given),0.875,0.969,0.942,1.01,0.952,0.91,0.918,0.967,1.02,1.05,0.976,1.01,0.983,0.92,0.992,1.11,1.08,0.971,0.98,0.932
